Measured values as given in PubChem BioAssay (NCATS).
Records with an inconclusive call do not appear. Active and inactive are the calls of the source. Unless noted, calls follow the shape of the dose curve; as a rule, active = well fitted curve in either direction with a large enough effect (not every such curve was filed as active); inconclusive = small, poorly fitted or top-dose-only effect, or another doubt; inactive = flat fitted curve, though single readings scatter.

Assays:
[1] = target: Lysosomal acid glucosylceramidase (Homo sapiens) (UniProt P04062); assay: Glucocerebrosidase-p2 (AID 348; in the data active = potency below about 10 µM; also: potency is read from the fitted curve at half-maximal effect); settings: purified GBA, blue fluorogenic substrate, 40 min
Outline: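 Compounds titrated from 0.6 nM upwards against 0.2 nM enzyme in pH 5.9 citric acid/KH2PO4, taurocholate, tween-20; blue fluorogenic substrate 80 uM, 40 min room temperature, stopped and read Ex 365/Em 440 for AC50.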

[2] = AP1 Signaling Pathway (AID 357); settings: ME-180 AP-1-bla reporter, EGF-induced, beta-lactamase ratio, 5 h; at 7.69 µM (top of the series) unless noted;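 also: ME-180 reporter cells stimulated with EGF at its EC50 level; % is scaled to controls: 0 for no effect and ±100 for the full control effect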
Outline: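 In this screen, ME-180 cells in Opti-MEM with 0.5% dialyzed FBS received EC50 EGF and compound titrations for 5 h. AP-1 reporter beta-lactamase was detected via CCF4 ratio, giving AC50 for positive and negative modulators.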

[3] = target: Cytochrome P450 1A2 (Homo sapiens) (UniProt P05177); assay: p450-cyp1a2 (AID 410; calls by dose curve; also: potency is read from the fitted curve at half-maximal effect;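 as to activity change, negative = inhibition: -100% = full effect of reference inhibitor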); settings: recombinant CYP1A2, luciferin-ME demethylation, luminescence; series mostly up to 57 µM
Outline: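 20nM CYP1A2 with 100uM Luciferin-ME (at Km) in 100mM KPO4; compound preincubated 10 min, NADPH regeneration added, 60 min at room temperature. Luciferin quantified by luminescence after detection reagent; normalized to 57 uM furafylline.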

[4] = Stat Signaling Pathway (AID 446); settings: ME-180 SIE beta-lactamase reporter, IL-6 stimulated, 5 h; at 7.69 µM (top of the series) unless noted;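 also: ME-180 cervical cancer cells given 40 pM IL-6 alongside compound; SIE-controlled beta-lactamase reporter measured as 460/530 nm FRET emission ratio; % is scaled to controls: 0 for no effect and ±100 for the full control effect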
Outline: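 ME-180 cells carrying a SIE-driven beta-lactamase reporter are stimulated with 40 pM IL-6 for 5 h at 37C in the presence of compound. The 460/530 nm FRET substrate ratio is read after 2.5 h at RT. Data are normalised to 300 pM IL-6 and to 125 nM JAK inhibitor controls.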

[5] = target: Glucocorticoid receptor (Homo sapiens) (UniProt P04150); assay: GR-EFC Redistribution (AID 451; calls by dose curve; also: potency is read from the fitted curve at half-maximal effect); settings: CHO-K1 GR-EFC translocation, beta-gal luminescence, 2 h
Outline: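 CHO-K1 cells expressing nuclear EA and GR-ED fragments of b-gal; compounds titrated up to 46 uM final, 2 h at 37 C. GR nuclear translocation read as complemented b-gal luminescence after 1 h RT detection.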

[6] = target: Mitogen-activated protein kinase 10 (Mus musculus) (UniProt Q61831); assay: JNK3 AlphaScreen Assay (AID 530); settings: JNK3 lysate, c-Jun phosphorylation; series mostly up to 57.1 µM;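 also: kinase came from lysate of stimulated human HepG2 cells; signal reports phosphorylation of biotinylated GST-cJun 1-79 at Ser73 with 10 µM ATP; % is scaled to controls: 0 for no effect and ±100 for the full control effect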
Outline: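 Pre-activated (IL-1β/TNFα) JNK3 in HepG2 lysates phosphorylates biotin-GST-cJun(1-79), 10 uM ATP; anti-phospho-cJun(Ser73) AlphaScreen read at room temperature, pH 7.6 Tris buffer. Compounds pre-incubated 15 min as titrations.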

[7] = target: 3',5'-cyclic-AMP phosphodiesterase 4B (Homo sapiens) (UniProt Q07343); assay: qHTS Assay for Inhibitors of PDE-IV (AID 607; active = well fitted activation curve with a large enough effect in the main read-out, with a control signal flat, not every such curve was filed as active; also: % of control where 0% means no effect); settings: HEK293 ACTOne CNG channel cells, membrane potential fluorescence; series mostly up to 22.9 µM
Outline: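 HEK293 ACTOne cells with CNG channel (1000/well), endogenous PDE4; membrane potential dye, compounds up to 22.9 uM final. Fluorescence Ex 535/Em 590; RO 20-1724 (100 uM final) as reference.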

[8] = target: Cytochrome P450 3A4 (Homo sapiens) (UniProt P08684); assay: qHTS Assay for Activators of Cytochrome P450 3A4 (AID 885; active = well fitted curve in the direction sought with a large enough effect; an effect the other way counts as inactive or inconclusive; also: nearly all actives have a fitted effect of over 65% in size; also: potency is read from the fitted curve at half-maximal effect); settings: recombinant CYP3A4, Luciferin-PPXE luminescence, 60 min; series mostly up to 57.1 µM
Outline: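 Human CYP3A4 (20 nM) with Luciferin-PPXE at 25 uM (its KM) in 200 mM KPO4; 10 min compound preincubation, then NADPH regeneration and 60 min reaction at RT. Luciferin read by luminescence; normalized to 57 uM ketoconazole full inhibition.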

[9] = qHTS Assay for Lipid Storage Modulators (AID 1519; calls by dose curve); settings: Drosophila S3 cells, BODIPY lipid droplet/cell ratio, laser cytometry, cells loaded with oleic acid; for activity change, negative = inhibition: at 57.5 µM (top of the series)
Outline: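 Cells seeded at 5,000 per well were treated with compounds over a concentration series and loaded with oleic acid (400 uM, as added). Lipid droplet fluorescence (488 nm excitation, 500-530 nm channel) was read by laser-scanning cytometry and normalized to 20 uM Triacsin C.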

[10] = Primary qHTS for small molecule stabilizers of the endoplasmic reticulum resident proteome: Secreted ER Calcium Modulated Protein (SERCaMP) assay (AID 1508630; active = well fitted curve in the direction sought with a large enough effect; an effect the other way counts as inactive or inconclusive; also: % is scaled to controls: 0 for no effect and ±100 for the full control effect); settings: SH-SY5Y GLuc-SERCaMP (Gaussia luciferase released on ER calcium loss) secretion, thapsigargin, luminescence; series mostly up to 38.4 µM
Outline: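 GLuc-SERCaMP-expressing SH-SY5Y cells, pretreated 16 h with compound, are challenged with thapsigargin to empty ER calcium stores; after 4 h, coelenterazine is added directly to the medium and luminescence is imaged.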

[11] = target: Cytochrome P450 3A4 (Homo sapiens) (UniProt P08684); assay: qHTS Assay for Inhibitors and Substrates of Cytochrome P450 3A4 (AID 884; active = well fitted curve in the direction sought with a large enough effect; an effect the other way counts as inactive or inconclusive; also: % is scaled to controls: 0 for no effect and ±100 for the full control effect; nearly all actives have a fitted effect of over 50% in size); settings: recombinant CYP3A4, Luciferin-PPXE luminescence; series mostly up to 57.1 µM
Outline: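 20 nM human CYP3A4 with 25 uM Luciferin-PPXE (at KM) in 200 mM KPO4, preincubated 10 min with compound; NADPH regeneration started a 60 min RT reaction. Luciferin detected by luminescence, normalized to 57 uM ketoconazole as full inhibition.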

[12] = qHTS Assay for Identification of Small Molecule Agonists for Hypoxia Response Element Signaling Pathway (AID 914; active = well fitted activation curve with a large enough effect in the signal ratio, with a control signal flat, not every such curve was filed as active; the % refers to the signal ratio; also: % of control where 0% means no effect); settings: ME-180 HRE-bla reporter, beta-lactamase ratio, CoCl2, 17 h; activation: stronger effect = higher value
Outline: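 ME-180 cells carrying an HRE-driven beta-lactamase reporter were treated with compounds in a titration series plus an EC50 level of CoCl2 for 17 h at 37 degrees Celsius; CCF4 readout as the 460nm/530nm ratio gave AC50 values.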

[13] = target: Cytochrome P450 2D6 (Homo sapiens) (UniProt P10635); assay: qHTS Assay for Inhibitors and Substrates of Cytochrome P450 2D6 (AID 891; active = well fitted curve in the direction sought with a large enough effect; an effect the other way counts as inactive or inconclusive; also: potency is read from the fitted curve at half-maximal effect; nearly all actives have a fitted effect of over 60% in size); settings: recombinant CYP2D6, luciferin-ME EGE luminescence; series mostly up to 57.1 µM
Outline: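 Human CYP2D6 (5 nM) with 30 uM Luciferin-ME EGE (at Km) in 100 mM KPO4, compound preincubated 10 min, then NADPH regeneration system for 60 min at room temperature. Luciferin read by luminescence; normalized to 1.43 uM quinidine.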

[14] = target: Cytochrome P450 2C19 (Homo sapiens) (UniProt P33261); assay: qHTS Assay for Inhibitors and Substrates of Cytochrome P450 2C19 (AID 899; active = well fitted curve in the direction sought with a large enough effect; an effect the other way counts as inactive or inconclusive; also: potency is read from the fitted curve at half-maximal effect; nearly all actives have a fitted effect of over 60% in size); settings: recombinant CYP2C19, luciferin-H EGE luminescence; series mostly up to 57.1 µM
Outline: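 5 nM human CYP2C19 with 10uM Luciferin-H EGE (at KM) in 50mM KPO4, compound preincubated 10 min at 37C, then NADPH regeneration for 60 min at 37C. Luciferin read by luminescence after detection reagent; normalized to 57uM ketoconazole as full inhibition.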

[15] = measured here: cell count channel max response
[16] = measured here: lipid channel max response

Lysosomal acid glucosylceramidase (Homo sapiens), sequence (P04062 whole entry, looked up): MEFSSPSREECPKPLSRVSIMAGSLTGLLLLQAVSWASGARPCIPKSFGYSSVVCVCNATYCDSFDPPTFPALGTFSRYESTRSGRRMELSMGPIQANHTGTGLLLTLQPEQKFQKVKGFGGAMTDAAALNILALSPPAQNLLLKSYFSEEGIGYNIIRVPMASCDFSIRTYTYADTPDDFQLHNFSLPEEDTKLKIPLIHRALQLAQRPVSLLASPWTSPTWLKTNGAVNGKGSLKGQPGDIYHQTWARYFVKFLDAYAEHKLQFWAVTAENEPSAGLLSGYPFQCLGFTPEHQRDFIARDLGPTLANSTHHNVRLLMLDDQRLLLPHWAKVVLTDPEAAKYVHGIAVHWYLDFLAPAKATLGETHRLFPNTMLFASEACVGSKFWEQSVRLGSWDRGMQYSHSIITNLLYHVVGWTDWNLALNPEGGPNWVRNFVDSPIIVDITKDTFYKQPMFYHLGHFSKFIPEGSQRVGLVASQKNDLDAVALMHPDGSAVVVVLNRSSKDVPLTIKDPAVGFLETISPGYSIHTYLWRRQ
Glucocorticoid receptor (Homo sapiens), sequence (P04150 whole entry, looked up, the tested form may be a part): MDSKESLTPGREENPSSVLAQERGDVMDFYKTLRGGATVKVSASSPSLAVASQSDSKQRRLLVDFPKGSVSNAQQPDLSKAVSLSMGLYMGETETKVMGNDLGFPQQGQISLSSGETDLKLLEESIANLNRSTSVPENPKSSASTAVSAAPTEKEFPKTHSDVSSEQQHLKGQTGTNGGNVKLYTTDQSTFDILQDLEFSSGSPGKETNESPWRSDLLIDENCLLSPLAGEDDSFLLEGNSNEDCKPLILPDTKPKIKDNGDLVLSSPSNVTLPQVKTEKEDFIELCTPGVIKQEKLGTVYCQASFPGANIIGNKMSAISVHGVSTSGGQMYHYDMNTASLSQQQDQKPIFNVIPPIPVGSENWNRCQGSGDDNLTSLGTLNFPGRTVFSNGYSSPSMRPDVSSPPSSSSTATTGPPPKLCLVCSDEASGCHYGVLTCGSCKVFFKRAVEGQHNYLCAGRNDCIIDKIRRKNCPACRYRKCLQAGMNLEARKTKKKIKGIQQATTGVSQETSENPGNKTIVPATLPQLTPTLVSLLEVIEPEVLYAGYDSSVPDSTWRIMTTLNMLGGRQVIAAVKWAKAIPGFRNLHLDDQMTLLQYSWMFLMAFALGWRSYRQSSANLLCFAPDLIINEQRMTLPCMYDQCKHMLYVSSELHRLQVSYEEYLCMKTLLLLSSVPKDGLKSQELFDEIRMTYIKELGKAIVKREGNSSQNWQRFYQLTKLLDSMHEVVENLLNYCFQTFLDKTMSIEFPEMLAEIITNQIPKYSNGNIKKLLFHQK
Cytochrome P450 3A4 (Homo sapiens), sequence (P08684 whole entry, looked up): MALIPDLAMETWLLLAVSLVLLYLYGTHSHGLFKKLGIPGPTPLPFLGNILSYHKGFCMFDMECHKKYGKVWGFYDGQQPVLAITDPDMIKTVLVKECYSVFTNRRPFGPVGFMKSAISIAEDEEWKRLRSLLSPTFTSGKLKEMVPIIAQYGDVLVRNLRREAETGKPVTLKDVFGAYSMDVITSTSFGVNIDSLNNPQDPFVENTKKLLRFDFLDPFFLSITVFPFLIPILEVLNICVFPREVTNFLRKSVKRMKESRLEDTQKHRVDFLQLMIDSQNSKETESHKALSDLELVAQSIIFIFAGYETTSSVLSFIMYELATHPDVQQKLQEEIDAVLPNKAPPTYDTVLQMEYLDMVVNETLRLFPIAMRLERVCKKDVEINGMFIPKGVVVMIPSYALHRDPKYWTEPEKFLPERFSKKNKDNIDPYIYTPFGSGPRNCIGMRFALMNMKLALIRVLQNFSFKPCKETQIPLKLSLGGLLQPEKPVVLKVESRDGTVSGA
3',5'-cyclic-AMP phosphodiesterase 4B (Homo sapiens), sequence (Q07343 whole entry, looked up): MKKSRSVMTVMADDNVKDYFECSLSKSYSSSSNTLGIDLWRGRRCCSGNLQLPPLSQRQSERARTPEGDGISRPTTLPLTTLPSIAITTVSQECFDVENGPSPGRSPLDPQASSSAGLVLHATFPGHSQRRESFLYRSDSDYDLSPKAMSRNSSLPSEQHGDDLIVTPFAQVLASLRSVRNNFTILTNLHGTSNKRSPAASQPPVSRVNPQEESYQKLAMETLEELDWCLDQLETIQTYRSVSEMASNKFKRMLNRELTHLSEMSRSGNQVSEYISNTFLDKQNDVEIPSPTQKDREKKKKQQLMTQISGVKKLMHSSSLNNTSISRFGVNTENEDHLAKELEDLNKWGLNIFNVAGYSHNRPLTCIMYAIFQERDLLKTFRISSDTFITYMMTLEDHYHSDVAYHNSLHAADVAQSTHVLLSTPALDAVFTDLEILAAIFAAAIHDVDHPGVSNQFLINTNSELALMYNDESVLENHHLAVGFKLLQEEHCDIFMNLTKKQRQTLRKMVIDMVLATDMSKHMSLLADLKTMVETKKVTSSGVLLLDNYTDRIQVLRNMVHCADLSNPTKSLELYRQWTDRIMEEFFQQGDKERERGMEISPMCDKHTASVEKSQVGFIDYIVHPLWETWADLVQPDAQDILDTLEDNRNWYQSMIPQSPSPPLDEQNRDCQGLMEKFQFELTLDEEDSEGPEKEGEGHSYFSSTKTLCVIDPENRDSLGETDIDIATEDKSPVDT
Cytochrome P450 1A2 (Homo sapiens), sequence (P05177 whole entry, looked up): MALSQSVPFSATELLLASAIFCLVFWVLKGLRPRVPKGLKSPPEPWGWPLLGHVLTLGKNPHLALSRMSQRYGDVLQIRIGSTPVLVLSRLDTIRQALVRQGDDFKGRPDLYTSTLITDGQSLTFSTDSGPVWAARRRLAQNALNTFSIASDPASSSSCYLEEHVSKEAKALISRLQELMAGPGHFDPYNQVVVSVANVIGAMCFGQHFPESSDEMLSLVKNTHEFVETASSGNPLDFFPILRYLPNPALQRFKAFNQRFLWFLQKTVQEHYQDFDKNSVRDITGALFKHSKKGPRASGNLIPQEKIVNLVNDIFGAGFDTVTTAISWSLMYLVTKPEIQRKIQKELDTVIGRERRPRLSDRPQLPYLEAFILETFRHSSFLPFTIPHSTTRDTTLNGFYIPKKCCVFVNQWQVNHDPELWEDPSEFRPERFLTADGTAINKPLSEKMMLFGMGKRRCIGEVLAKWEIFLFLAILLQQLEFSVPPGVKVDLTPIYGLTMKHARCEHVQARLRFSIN
Cytochrome P450 2D6 (Homo sapiens), sequence (P10635 whole entry, looked up): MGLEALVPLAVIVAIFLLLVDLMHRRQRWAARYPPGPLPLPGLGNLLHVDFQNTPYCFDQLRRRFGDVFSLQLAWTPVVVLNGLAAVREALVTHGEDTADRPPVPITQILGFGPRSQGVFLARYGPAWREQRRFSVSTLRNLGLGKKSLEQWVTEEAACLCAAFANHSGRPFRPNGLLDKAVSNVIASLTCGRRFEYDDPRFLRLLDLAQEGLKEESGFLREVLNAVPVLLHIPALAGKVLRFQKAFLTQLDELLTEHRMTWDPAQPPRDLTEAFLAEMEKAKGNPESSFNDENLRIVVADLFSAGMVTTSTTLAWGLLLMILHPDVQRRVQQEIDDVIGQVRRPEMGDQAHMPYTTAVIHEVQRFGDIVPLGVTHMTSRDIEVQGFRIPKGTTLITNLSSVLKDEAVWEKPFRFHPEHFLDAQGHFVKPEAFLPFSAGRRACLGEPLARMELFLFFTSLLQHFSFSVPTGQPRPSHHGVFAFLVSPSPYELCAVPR
Cytochrome P450 2C19 (Homo sapiens), sequence (P33261 whole entry, looked up): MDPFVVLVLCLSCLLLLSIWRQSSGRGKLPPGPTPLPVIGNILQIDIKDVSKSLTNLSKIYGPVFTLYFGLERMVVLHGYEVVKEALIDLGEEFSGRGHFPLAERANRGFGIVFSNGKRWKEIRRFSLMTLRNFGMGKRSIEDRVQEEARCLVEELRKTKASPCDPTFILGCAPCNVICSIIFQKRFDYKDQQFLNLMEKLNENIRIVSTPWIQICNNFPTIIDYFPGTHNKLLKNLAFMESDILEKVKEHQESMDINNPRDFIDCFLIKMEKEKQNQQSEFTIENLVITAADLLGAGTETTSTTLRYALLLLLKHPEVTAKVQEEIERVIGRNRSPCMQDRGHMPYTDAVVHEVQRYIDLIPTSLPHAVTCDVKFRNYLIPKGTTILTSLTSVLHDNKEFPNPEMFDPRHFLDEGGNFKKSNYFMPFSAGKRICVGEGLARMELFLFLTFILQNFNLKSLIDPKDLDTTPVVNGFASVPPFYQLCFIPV

COCC(=O)N1CCC2(CCCN(c3ccncc3)C2)CC1
inactive: Potency [1] > 11.4 µM | activity change, negative = inhibition [2] 3.93% | Potency [3] | activity, negative = inhibition [4] -8.03% | Potency [5] > 46 µM | Potency [6] | Potency [7] | Potency [8] | activity change, negative = inhibition [9] 3.88% | outcome [10]
-7.49%: max response [9, 15]
0.42%: max response [9, 16]

O=C(Nc1cccc(F)c1)N1CC[C@@]2(CCCN(C(=O)c3cc(C(F)(F)F)cc(C(F)(F)F)c3)C2)C1
inactive: Potency [1] > 11.4 µM | activity change, negative = inhibition [2] -8.61% | Potency [3] | activity, negative = inhibition [4] -4.49% | Potency [5] > 46 µM | Potency [6] | Potency [7] | Potency [8] | activity change, negative = inhibition [9] 5.77% | outcome [10]
6%: max response [9, 16]
-3.02%: max response [9, 15]

COc1ccc(C(=O)N2CCC3(CCCN(Cc4ccccc4OC)C3)CC2)cc1
-6.45%: max response [9, 16]
inactive: Potency [1] > 11.4 µM | activity change, negative = inhibition [2] 0.332% | Potency [3] | activity, negative = inhibition [4] -6.54% | Potency [5] > 46 µM | Potency [6] | Potency [7] | Potency [8] | activity change, negative = inhibition [9] -0.879% | outcome [10]
-8.51%: max response [9, 15]

Cn1cccc1C(=O)N1CCC2(CC1)CCN(C(c1ccccc1)c1ccccc1)CC2
active: Potency [3] 5.01 µM | Potency [8] 15.8 µM
inactive: Potency [1] > 11.4 µM | activity change, negative = inhibition [2] -3.6% | activity, negative = inhibition [4] -4.66% | Potency [5] > 46 µM | Potency [6] | Potency [7] | Potency [11] | activity change, negative = inhibition [9] -19.5% | outcome [10]
11.8%: max response [9, 15]
-8.47%: max response [9, 16]

O=C(c1ccco1)N1CCC2(CCN(Cc3nccs3)CC2)CC1
8.57%: max response [9, 15]
12.6%: max response [9, 16]
inactive: Potency [1] > 11.4 µM | activity change, negative = inhibition [2] 5.22% | Potency [3] | activity, negative = inhibition [4] 4.68% | Potency [5] > 46 µM | Potency [6] | Potency [7] | Potency [11] | activation [12] -9.81% | activity change, negative = inhibition [9] 1% | outcome [10]

COCC(=O)N1CCC[C@@]2(CCN(C(c3ccccc3)c3ccccc3)C2)C1
-21.2%: max response [9, 16]
-8.5%: max response [9, 15]
active: Potency [3] 12.6 µM | Potency [13] 6.31 µM
inactive: Potency [1] > 11.4 µM | activity change, negative = inhibition [2] 0.34% | activity, negative = inhibition [4] -0.903% | Potency [5] > 46 µM | Potency [6] | Potency [7] | Potency [8] | activity change, negative = inhibition [9] -13.8% | outcome [10]

c1ccc(C(c2ccccc2)N2CCC3(CCNCC3)CC2)cc1
27.4%: max response [9, 15]
inactive: Potency [1] > 11.4 µM | activity change, negative = inhibition [2] -10.6% | Potency [3] | activity, negative = inhibition [4] 0.474% | Potency [5] > 46 µM | Potency [6] | Potency [7] | activity change, negative = inhibition [9] -5.07% | outcome [10]
21.5%: max response [9, 16]
active: Potency [14] 3.98 µM
